Source: PMC12820563, “FoxP3 forms a head-to-head dimer in vivo and stabilizes its multimerization on adjacent microsatellites”
Over roughly 16,000 sequences, “rpm ratio (pull-down/input)” has its median near 0.5; the highest 2% begin near 5.5. Many of the other results were omitted from the sample, so the highest values are more common in it than they were.

Molecular target: T1, MBP-FoxP3dN (Mus musculus, UniProt Q99JB6 188-423)
T1 sequence: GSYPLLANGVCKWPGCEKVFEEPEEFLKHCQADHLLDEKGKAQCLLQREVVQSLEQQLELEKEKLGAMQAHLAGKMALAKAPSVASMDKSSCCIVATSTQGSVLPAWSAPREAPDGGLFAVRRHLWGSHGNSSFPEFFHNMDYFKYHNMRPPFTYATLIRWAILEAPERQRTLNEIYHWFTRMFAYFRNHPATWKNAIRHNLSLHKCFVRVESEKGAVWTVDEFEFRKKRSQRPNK
Experiment: PD-seq (MBP pull-down with sequencing); 20 mM Tris-HCl pH 7.5, 100 mM NaCl, 1.5 mM MgCl2, 0.4 uM protein, 0.1 uM dsDNA library, 30 min, room temperature, amylose pull-down; high values mean tight binding
Details: protein: recombinant; tags: His6-MBP; chain copies: 2; dsDNA, one strand shown
Outline: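 Mouse FoxP3 or FoxP1 fragment lacking the N-terminus, His6-MBP-tagged and expressed in E. coli, was incubated at 0.4 µM with 0.1 µM Klenow-filled degenerate double-stranded DNA library for 30 min at room temperature in Tris pH 7.5 buffer with NaCl and MgCl2. Complexes captured on amylose resin were washed three times and their DNA sequenced on Illumina. Binding is reads-per-million enrichment of pull-down over input, replicates pooled.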

| Sequence | binding signal |
| --- | --- |
| GATGATTGTTCTCCCAGCTGATGAATTGTGCATCTCGAGTAAACAAATTTTCCTAATCTTTCTGTTCAAGCGCCATCTAC | 8.03 RPM ratio (pull-down/input) |
| GATGATTGTTCTCCCAGCTGATGAATTTAGTGGGTCGAGTAAACAAATTTTCCTAATCTTTCTGTTCAAGCGCCATCTAC | 1.06 RPM ratio (pull-down/input) |
| GATGATTGTTCTCCCAGCTGATGAATTTTTTACGTCGAGTAAACAAATTTTCCTAATCTTTCTGTTCAAGCGCCATCTAC | 0.246 RPM ratio (pull-down/input) |
| GATGATTGTTCTCCCAGCTGATGAATTGCGATGGTCGAGTAAACAAATTTTCCTAATCTTTCTGTTCAAGCGCCATCTAC | 1.01 RPM ratio (pull-down/input) |
| GATGATTGTTCTCCCAGCTGATGAATTATGTTATTCGAGTAAACAAATTTTCCTAATCTTTCTGTTCAAGCGCCATCTAC | 7.23 RPM ratio (pull-down/input) |
| GATGATTGTTCTCCCAGCTGATGAATTCCCTGTTTCGAGTAAACAAATTTTCCTAATCTTTCTGTTCAAGCGCCATCTAC | 0.346 RPM ratio (pull-down/input) |
| GATGATTGTTCTCCCAGCTGATGAATTAACGGATTCGAGTAAACAAATTTTCCTAATCTTTCTGTTCAAGCGCCATCTAC | 0.29 RPM ratio (pull-down/input) |
| GATGATTGTTCTCCCAGCTGATGAATTTTTGTCATCGAGTAAACAAATTTTCCTAATCTTTCTGTTCAAGCGCCATCTAC | 0.666 RPM ratio (pull-down/input) |
| GATGATTGTTCTCCCAGCTGATGAATTTGCCTTGTCGAGTAAACAAATTTTCCTAATCTTTCTGTTCAAGCGCCATCTAC | 1.15 RPM ratio (pull-down/input) |
| GATGATTGTTCTCCCAGCTGATGAATTTGTTCTCTCGAGTAAACAAATTTTCCTAATCTTTCTGTTCAAGCGCCATCTAC | 2.14 RPM ratio (pull-down/input) |
| GATGATTGTTCTCCCAGCTGATGAATTAGTGCGATCGAGTAAACAAATTTTCCTAATCTTTCTGTTCAAGCGCCATCTAC | 0.851 RPM ratio (pull-down/input) |
| GATGATTGTTCTCCCAGCTGATGAATTCGGTAGGTCGAGTAAACAAATTTTCCTAATCTTTCTGTTCAAGCGCCATCTAC | 0.485 RPM ratio (pull-down/input) |
| GATGATTGTTCTCCCAGCTGATGAATTGATTGTCTCGAGTAAACAAATTTTCCTAATCTTTCTGTTCAAGCGCCATCTAC | 2.86 RPM ratio (pull-down/input) |
| GATGATTGTTCTCCCAGCTGATGAATTCCGATTGTCGAGTAAACAAATTTTCCTAATCTTTCTGTTCAAGCGCCATCTAC | 1.93 RPM ratio (pull-down/input) |
| GATGATTGTTCTCCCAGCTGATGAATTCTGCATGTCGAGTAAACAAATTTTCCTAATCTTTCTGTTCAAGCGCCATCTAC | 5.95 RPM ratio (pull-down/input) |
| GATGATTGTTCTCCCAGCTGATGAATTATATGTATCGAGTAAACAAATTTTCCTAATCTTTCTGTTCAAGCGCCATCTAC | 2.22 RPM ratio (pull-down/input) |
| GATGATTGTTCTCCCAGCTGATGAATTCCTGAAATCGAGTAAACAAATTTTCCTAATCTTTCTGTTCAAGCGCCATCTAC | 0.237 RPM ratio (pull-down/input) |
| GATGATTGTTCTCCCAGCTGATGAATTAAAAATTTCGAGTAAACAAATTTTCCTAATCTTTCTGTTCAAGCGCCATCTAC | 0.202 RPM ratio (pull-down/input) |
| GATGATTGTTCTCCCAGCTGATGAATTGCATTTTTCGAGTAAACAAATTTTCCTAATCTTTCTGTTCAAGCGCCATCTAC | 3.02 RPM ratio (pull-down/input) |
| GATGATTGTTCTCCCAGCTGATGAATTACGCAAATCGAGTAAACAAATTTTCCTAATCTTTCTGTTCAAGCGCCATCTAC | 0.792 RPM ratio (pull-down/input) |
| GATGATTGTTCTCCCAGCTGATGAATTGGATTTATCGAGTAAACAAATTTTCCTAATCTTTCTGTTCAAGCGCCATCTAC | 1.47 RPM ratio (pull-down/input) |

| Sequence | binding signal |
| --- | --- |
| GATGATTGTTCTCCCAGCTGATGAATTAATGCATTCGAGTAAACAAATTTTCCTAATCTTTCTGTTCAAGCGCCATCTAC | 6.89 RPM ratio (pull-down/input) |
| GATGATTGTTCTCCCAGCTGATGAATTGGAAGCCTCGAGTAAACAAATTTTCCTAATCTTTCTGTTCAAGCGCCATCTAC | 0.359 RPM ratio (pull-down/input) |
| GATGATTGTTCTCCCAGCTGATGAATTGCTCACATCGAGTAAACAAATTTTCCTAATCTTTCTGTTCAAGCGCCATCTAC | 0.686 RPM ratio (pull-down/input) |
| GATGATTGTTCTCCCAGCTGATGAATTTGGTGCATCGAGTAAACAAATTTTCCTAATCTTTCTGTTCAAGCGCCATCTAC | 1.86 RPM ratio (pull-down/input) |
| GATGATTGTTCTCCCAGCTGATGAATTTATCGAGTCGAGTAAACAAATTTTCCTAATCTTTCTGTTCAAGCGCCATCTAC | 0.379 RPM ratio (pull-down/input) |
| GATGATTGTTCTCCCAGCTGATGAATTTGATTACTCGAGTAAACAAATTTTCCTAATCTTTCTGTTCAAGCGCCATCTAC | 6.08 RPM ratio (pull-down/input) |
| GATGATTGTTCTCCCAGCTGATGAATTTTTGGGGTCGAGTAAACAAATTTTCCTAATCTTTCTGTTCAAGCGCCATCTAC | 0.233 RPM ratio (pull-down/input) |
| GATGATTGTTCTCCCAGCTGATGAATTGTCGTGTTCGAGTAAACAAATTTTCCTAATCTTTCTGTTCAAGCGCCATCTAC | 0.915 RPM ratio (pull-down/input) |
| GATGATTGTTCTCCCAGCTGATGAATTTTGACGTTCGAGTAAACAAATTTTCCTAATCTTTCTGTTCAAGCGCCATCTAC | 0.933 RPM ratio (pull-down/input) |
| GATGATTGTTCTCCCAGCTGATGAATTTTTTGATTCGAGTAAACAAATTTTCCTAATCTTTCTGTTCAAGCGCCATCTAC | 0.323 RPM ratio (pull-down/input) |
| GATGATTGTTCTCCCAGCTGATGAATTGCGCATCTCGAGTAAACAAATTTTCCTAATCTTTCTGTTCAAGCGCCATCTAC | 8.03 RPM ratio (pull-down/input) |
| GATGATTGTTCTCCCAGCTGATGAATTGATTCTCTCGAGTAAACAAATTTTCCTAATCTTTCTGTTCAAGCGCCATCTAC | 0.395 RPM ratio (pull-down/input) |
| GATGATTGTTCTCCCAGCTGATGAATTCTATTTATCGAGTAAACAAATTTTCCTAATCTTTCTGTTCAAGCGCCATCTAC | 6.6 RPM ratio (pull-down/input) |
| GATGATTGTTCTCCCAGCTGATGAATTTTGTATGTCGAGTAAACAAATTTTCCTAATCTTTCTGTTCAAGCGCCATCTAC | 6.01 RPM ratio (pull-down/input) |
| GATGATTGTTCTCCCAGCTGATGAATTACGCAACTCGAGTAAACAAATTTTCCTAATCTTTCTGTTCAAGCGCCATCTAC | 6.03 RPM ratio (pull-down/input) |
| GATGATTGTTCTCCCAGCTGATGAATTTATCTAATCGAGTAAACAAATTTTCCTAATCTTTCTGTTCAAGCGCCATCTAC | 0.706 RPM ratio (pull-down/input) |
| GATGATTGTTCTCCCAGCTGATGAATTCTATACATCGAGTAAACAAATTTTCCTAATCTTTCTGTTCAAGCGCCATCTAC | 0.559 RPM ratio (pull-down/input) |
| GATGATTGTTCTCCCAGCTGATGAATTTCTTTTATCGAGTAAACAAATTTTCCTAATCTTTCTGTTCAAGCGCCATCTAC | 0.545 RPM ratio (pull-down/input) |
| GATGATTGTTCTCCCAGCTGATGAATTATTAGCGTCGAGTAAACAAATTTTCCTAATCTTTCTGTTCAAGCGCCATCTAC | 0.786 RPM ratio (pull-down/input) |
| GATGATTGTTCTCCCAGCTGATGAATTGTTAGTTTCGAGTAAACAAATTTTCCTAATCTTTCTGTTCAAGCGCCATCTAC | 4.23 RPM ratio (pull-down/input) |
| GATGATTGTTCTCCCAGCTGATGAATTTTGGTCGTCGAGTAAACAAATTTTCCTAATCTTTCTGTTCAAGCGCCATCTAC | 0.496 RPM ratio (pull-down/input) |
